ssDAF12 agonist – activators of S. stercoralis DAF-12 nuclear receptor; HEK293 ssDAF-12/GRIP1 lit1-tk-luc reporter, luminescence; % of 3 µM dafachronic acid response; activation, % at 6.8 µM; 370,000 tested, 1% active; AID 652126;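 active = activation above the mean over all tested compounds plus 3 SD, cut at about 0.9% in these data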;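 also: 0% = DMSO-only wells and 100% = 3 µM delta7-dafachronic acid wells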
AHR act – activates the human aryl hydrocarbon receptor | 320,000 tested, 2.5% active | AHR-responsive luciferase reporter cells, luminescence | activation, % at 5 µM; in the data active = activation above about 47%;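 also: 0% = vehicle wells and 100% = reference agonist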
hgDAF12 agonist – agonists of H. glycines DAF-12 nuclear receptor; HEK293 GAL4-hgDAF12 UAS-luciferase reporter, agonist luminescence; normalized to butyrate control; activation, % at 6.8 µM; AID 687014; 370,000 tested, 1.8% active;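 active = activation above a cutoff set at the mean of all screened compounds plus 3 SD, cut at about 10% in these data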;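 also: 0% = DMSO wells and 100% = sodium butyrate wells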
DAX1 inh-1 – DAX1 (NR0B1) inhibition, primary screen; HEK293T StAR-luciferase reporter, SF-1/DAX-1 repression relief; inhibition, % at 6.8 µM; 370,000 tested, 1.1% active; AID 652010;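 active = inhibition above the mean over all tested compounds plus 3 SD, cut at about 3.6% in these data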;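 also: 0% = DAX-1 cells with DMSO and 100% = cells lacking DAX-1 with DMSO; higher inhibition means more luminescence from relief of DAX-1 repression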
DAX1 inh-2 – inhibitors of human orphan nuclear receptor DAX1 (NR0B1); P51843; HEK293 Gal4-DAX1 luciferase reporter, luminescence; inhibition, % at 6.75 µM; 340,000 tested, 0.99% active;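 active = inhibition above the mean over all tested compounds plus 3 SD, cut at about 4.2% in these data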;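 also: 0% = DAX1-transfected cells with DMSO and 100% = empty-vector control cells with DMSO; inhibition shows as a rise in luminescence from relieved DAX1 repression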
Target sequence (P51843 207-470 limits assumed): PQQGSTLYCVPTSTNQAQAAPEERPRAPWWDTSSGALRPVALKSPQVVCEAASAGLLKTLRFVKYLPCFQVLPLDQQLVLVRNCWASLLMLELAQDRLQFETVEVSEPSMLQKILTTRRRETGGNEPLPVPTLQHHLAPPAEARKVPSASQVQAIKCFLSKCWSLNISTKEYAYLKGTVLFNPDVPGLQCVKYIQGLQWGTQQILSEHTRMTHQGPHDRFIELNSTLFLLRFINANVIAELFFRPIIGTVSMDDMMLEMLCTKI
hcDAF-12 act – H. contortus DAF-12 activation, primary screen; 370,000 tested, 1.4% active; activation, % at 6.8 µM; HEK293 hcDAF-12 lit1-tk-luc reporter, luminescence; 0% DMSO, 100% Δ7-dafachronic acid;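 active = activation above the mean of all tested compounds plus 3 SD, cut at about 5.5% in these data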;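 also: 100% = response to 3 µM Δ7-dafachronic acid high control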
Starred values were filed as active, the others as inactive; nt = not tested or not shown. Sampled rows, rich in hits. Any-hit rate of the full collection: about 5.7%.

SMILES	ssDAF12 agonist	AHR act	hgDAF12 agonist	DAX1 inh-1	DAX1 inh-2	hcDAF-12 act
COc1ccc2oc(=O)c(C(=O)NC(C)c3ccccc3)cc2c1 (configuration not stated)	-1	3	-1	0	-1	-3
CC(C)(C)c1ccc(S(=O)(=O)N2CCC(C(=O)N3CCN(C4CCCCC4)CC3)CC2)cc1	-1	nt	2	-1	nt	-1
COc1ccc(/C=C/c2c(-c3cccc(C)c3)oc3ccc(N4CCOCC4)cc23)cc1	0	62*	2	0	2	0
COc1ccc2c(=O)c(-c3ccc4c(c3)OCO4)coc2c1	1	-6	17*	3	2	5.7*
CCn1c(SCC(=O)N/N=C/c2c[nH]c3ccccc23)nnc1-c1ccc(C)cc1	-2	5	4	-2	-1	-1
Cc1ccccc1/C(=N\S(=O)(=O)c1ccc(Br)cc1)Nc1ccccc1	-2	nt	-1	-1	0	-1
Nc1c2c(nc3c1CCCC3)CCCC2 (tested in a mixture with another compound)	-1	9	-1	0	0	1
Cc1ccc(C(=O)NC2CCCCNC2=O)cc1C (configuration not stated)	-2	2	3	1	4	1
Cc1cccc(C(=O)N2CCN(C(=O)c3cccc(C)c3)C(C)C2)c1 (configuration not stated)	-2	-4	-2	-1	0	-2
O=C(N1CCOCC1)N1CCN(c2nc(-c3ccccc3)cs2)CC1	-1	nt	2	0	1	0
O=C(O)c1cccc(Cn2c(Cl)c(/C=N/NC(=O)c3ccc(O)cc3)sc2=O)c1	-1	3	-4	0	4.6*	0
Cc1cccc(/C=N/NC(=O)Cc2ccc(Cl)cc2)c1O	-2	52*	-4	-1	0	-2
Cc1c(C(=O)Nc2nccs2)oc2c(Cl)cccc12	1.3*	55*	7	1	2	5
CCC(=O)NC(NC(=S)Nc1ccccc1Br)C(Cl)(Cl)Cl (configuration not stated)	-1	1	0	0	0	0
COCCNC(=O)c1cc(S(=O)(=O)N(C)c2ccccc2OC)ccc1C	-2	5	0	0	0	-1
CNC(=O)c1[nH]cnc1C(=O)Nc1cccc(OC)c1	-1	57*	1	0	0	-1
Cc1ccc(S(=O)(=O)Cc2ccc(C(=O)N3CCN(c4ccccn4)CC3)o2)cc1	-2	17	0	0	4.7*	-1
CC1CC(C)CN(C(=O)c2cccc(N3C(=O)c4ccccc4C3=O)c2)C1 (configuration not stated)	-1	-2	-1	4.3*	0	0
Cc1sc2nc(SCC(=O)N3CCCCC3)[nH]c(=O)c2c1C	-1	8	0	-1	1	1
CCCc1c(C(=O)OCC)sc(N)c1C#N	-1	4	-3	0	2	0
CCc1noc(C)c1C(=O)Nc1nc2ccc(S(C)(=O)=O)cc2s1	-1	12	6	2	1	1
Fc1cccc(C2NN=C(c3ccccc3)S2)c1 (configuration not stated)	2.3*	17	28*	4.5*	3	10*
COc1cc(-c2cc3nc(NC4CCCCC4)ccn3n2)cc(OC)c1OC	-2	nt	1	-2	nt	-2
COc1ccc(OCC(=O)Nc2ccc(NC(=O)c3cccs3)cc2)cc1	-1	-2	-2	-1	0	1
O=c1c(-c2nc3ccccc3s2)cccn1Cc1ccccc1	0	3	12*	1	2	1
SMILES	ssDAF12 agonist	AHR act	hgDAF12 agonist	DAX1 inh-1	DAX1 inh-2	hcDAF-12 act
N=c1sccn1CC(=O)Nc1ccc(Cl)cc1[N+](=O)[O-]	-1	-1	2	-1	4.4*	2
CCCC(=O)N/C(N)=N/c1nc(C)c2ccccc2n1	0	60*	1	0	1	4
Cc1cccc(NC(=O)CSc2nnc(CNC(=O)c3ccco3)o2)c1C	-1	5	2	0	1	-1
C=CCNC(=S)Nc1ccccc1-c1nnc2n1CCCCC2	-1	-2	-1	0	0	-1
C=CCOc1cccc(/C=N/NC(=O)CN(c2cc(Cl)ccc2OC)S(=O)(=O)c2ccc(C)c([N+](=O)[O-])c2)c1	1.0*	13	0	0	1	1
Cc1cccc(Nc2nc(-c3ccncc3)cs2)c1	0	54*	11*	1	0	3

Bioassay records as filed in PubChem.
